Reference: PubChem BioAssay (NCATS)
Inconclusive results are not listed. Values without a mark were called inactive. The call rests on the fitted dose curve; in most records, active means well fitted inhibition curve with a large enough effect; inconclusive means small, poorly fitted or top-dose-only effect, or effect the other way; inactive means flat fitted curve, though single readings scatter.

What follows are molecules tested against ATP-dependent 6-phosphofructokinase (Trypanosoma brucei brucei) (UniProt O15648) (assay: qHTS Assay to Find Inhibitors of T. brucei phosphofructokinase: hit validation (AID 492961;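 further: luminescence reports ADP formed as PFK phosphorylates fructose-6-phosphate with ATP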)). Conditions: T. brucei PFK, ADP-Glo luminescence; series mostly up to 51.4 µM; activity change, negative = inhibition: at the top concentration.
Summary of the method: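 Percent activity derived from corrected luminescence, normalized between 0x and 1x enzyme controls, then fitted to concentration-response curves. Conditions: 1.25 nM PFK, 0.1 mM ATP, 0.5 mM F6P, 45 min RT.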
On the % scale 0 is the no-effect control and ±100 the full control effect.

ATP-dependent 6-phosphofructokinase (Trypanosoma brucei brucei), sequence (O15648 whole entry, looked up): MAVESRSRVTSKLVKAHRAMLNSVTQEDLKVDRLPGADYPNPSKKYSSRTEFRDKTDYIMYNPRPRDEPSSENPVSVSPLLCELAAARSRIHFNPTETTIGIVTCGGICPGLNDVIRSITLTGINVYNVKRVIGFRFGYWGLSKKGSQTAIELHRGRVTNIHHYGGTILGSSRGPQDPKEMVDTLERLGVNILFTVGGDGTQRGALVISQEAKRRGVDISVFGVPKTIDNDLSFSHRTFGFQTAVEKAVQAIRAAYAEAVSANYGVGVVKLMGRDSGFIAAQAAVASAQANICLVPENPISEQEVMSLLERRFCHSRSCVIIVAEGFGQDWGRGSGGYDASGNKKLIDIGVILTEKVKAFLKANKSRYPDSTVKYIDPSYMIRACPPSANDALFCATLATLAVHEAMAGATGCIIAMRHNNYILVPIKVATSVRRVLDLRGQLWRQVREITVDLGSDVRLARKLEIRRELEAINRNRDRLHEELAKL

Structure (SMILES)	activity change, negative = inhibition
COc1ccc(/C=C/C(=O)O)cc1	12.3%
CC(C)=CCC/C(C)=C/C=C/C(C)=C/C=C/C(C)=C/C=C/C=C(C)/C=C/C=C(C)/C=C/C=C(\C)CCC=C(C)C	-1.38%
CCN(CC)CCOc1ccc2nc(N(C)C)sc2c1	10.7%
CCN(CC)CCOC(=O)c1cccnc1	-7.77%
NC(=O)Oc1ccc(Cc2ccccc2)cc1	-25.3%
CCCCCc1ccc(C)cc1O	3.46%
CCCc1ccc(C(=O)O)cc1	8.91%
CC1=CCC2CC1C2(C)C (configuration not stated)	0.234%
COc1ccc(/C=C/C(=O)OCCC(C)C)cc1	3.47%
c1ccc2c(c1)OCC(CN1CCCCC1)O2 (configuration not stated)	4.8%
CN(C)C=Nc1c(I)cc(I)c(CCC(=O)O)c1I	-10.3%
[O-][N+](=Nc1ccccc1)c1ccccc1	-3.87%
C=CC[N+]1([C@H]2C[C@H]3[C@@H]4CC[C@H]5C[C@H](O)[C@@H](N6CCOCC6)C[C@]5(C)[C@H]4CC[C@]3(C)[C@H]2OC(C)=O)CCCC1	4.04%
CC(C)OC(=O)Nc1ccc2nc(-c3cscn3)[nH]c2c1	0%
CC(=O)Nc1ccc(NC(=S)NC(=O)c2ccc(C(C)(C)C)cc2)cc1	-8.57%
O=c1n(CC2CO2)c(=O)n(CC2CO2)c(=O)n1CC1CO1 (configuration not stated)	-8.88%
CC1CCC(NC(=O)N(CCCl)N=O)CC1 (configuration not stated)	-6.09%
Cc1cc(C(=O)NCCc2ccc(S(=O)(=O)NC(=O)NN3CCCCCC3)cc2)no1	-2.71%
O=C(O)COc1ccc(CCNS(=O)(=O)c2ccccc2)s1	-11.1%

Structure (SMILES)	activity change, negative = inhibition
CC(C)c1ncc([N+](=O)[O-])n1C	-14.1%
Cc1ncc(C[n+]2csc(CCOP(=O)(O)O)c2C)c(N)n1	0%
CCOC(=O)c1cc(-c2ccccc2)nc2ccc(C)cc12	-4.89%
O=C(O)[C@H]1CN(C/C=C/P(=O)(O)O)CCN1	-2.35%
O=C1CCC(c2ccccc2)(C2CCN(Cc3ccccc3)CC2)C(=O)N1 (configuration not stated)	-4.14%
O=C1c2ccccc2C(=O)C1c1ccc(Cl)cc1	17%
CCC(Cc1c(I)cc(I)c(O)c1I)C(=O)O (configuration not stated)	20.5%
C[Se]CC[C@H](N)C(=O)O	-0.346%
N#Cc1ccc2c(c1)N(CCCN1CCC(O)CC1)c1ccccc1S2	-0.594%
C[C@]12CC[C@@H]3c4ccc(OC(=O)c5ccccc5)cc4CC[C@H]3[C@@H]1CC[C@@H]2O	-3.9%
CCCCCCCCCCCCCCCCCC(=O)OC[C@@H](O)[C@H]1OC[C@H](O)[C@H]1O	5.81%
O=C1c2ccccc2C(=O)c2c1ccc(O)c2O	-18.6%
CN1CCc2c(c3ccccc3n2Cc2ccccc2)C1	-8.94% [at 24.3 µM]
O=C(O[C@H]1CN2CCC1CC2)N1CCc2ccccc2[C@@H]1c1ccccc1	1.35%
CCCCC[C@H](O)/C=C/[C@H]1[C@H](O)CC(=O)[C@@H]1C/C=C\CCCC(=O)O	1.27%
O=C(CCCCCCCCCCCCC1CCCC1)Nc1ccc(S(=O)(=O)c2ccc(NC(=O)CCCCCCCCCCCCC3CCCC3)cc2)cc1	-19.9%
CC(C)CCC[C@@H](C)[C@H]1CC[C@H]2[C@@H]3CC[C@@H]4C[C@H](O)CC[C@]4(C)[C@H]3CC[C@]12C	14.5%
Oc1ccc(Cl)c2c1CCC2	-2.38%
